This is a sample that favours compounds with a hit; in the whole collection about 3.6% have one here.
MmCpn inh: inhibitors of Methanococcus maripaludis chaperonin TRiC (MmCpn); 330,000 compounds, 0.031% hits; purified Mm-Cpn ATPase, ADP Transcreener TR-FRET; Potency, µM (doses to about 76.9 µM), most hits filed as inhibitors; note: nearly all actives have a fitted effect of over 80% in size
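Inhibition of chaperonin ATP hydrolysis is measured as reduced ADP production, detected by competitive TR-FRET in which signal falls with ADP. Final enzyme 25 nM and ATP 10 uM, reacted 30 min at 37°C.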
aSyn rescue: inhibitors of alpha-synuclein toxicity in yeast; Potency, µM (titrated, usually from 46.1 µM), usual class: activators; 370,000 compounds, 0.14% hits; Yeast expressing alpha-synuclein, growth rescue, BacTiter-Glo, 24 h; AID 652106; note: nearly all actives have a fitted effect of over 65% in size
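Rescue of yeast growth: cells expressing toxic alpha-synuclein, induced in galactose at OD600 0.02, incubated with compound 24 h at 30 C. ATP luminescence quantified growth; inhibitors of toxicity appear as activators.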
FUS yeast rescue: suppressors of FUS proteinopathy in yeast; S. cerevisiae FUS-expressing, growth rescue, OD600, 24 h; Potency, µM (series often up to 76.6 µM), hits mostly activators; 390,000 compounds, 0.24% hits; note: nearly all actives have a fitted effect of over 55% in size
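Restored growth of FUS-toxic S. cerevisiae, read as 600 nm absorbance after 24 h at 30C in galactose medium (starting OD 0.005). Controls CP55940 and DMSO.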
Abeta yeast res: compounds reversing amyloid beta toxicity in yeast; Potency, µM (series often up to 46.1 µM), actives largely listed as activators; yeast expressing A-beta42, growth rescue, OD600, 48 h; response scale: 0% DMSO, 100% iron-clioquinol control; 410,000 compounds, 0.063% hits; note: nearly all actives have a fitted effect of over 55% in size
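Yeast A-beta toxicity model in growth medium with pinned compounds, 48 h at 30 C; growth read as absorbance at 600 nm. Normalized to FeCl3/clioquinol equimolar mix (positive) and DMSO (negative).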
TDP-43 yeast inh: inhibitors of TDP-43 toxicity in yeast. TDP-43 expressing yeast growth rescue, BacTiter-Glo, 24 h. Potency, µM (top dose mostly 46.1 µM), hits mostly activators. 410,000 compounds, 1.8% hits; note: nearly all actives have a fitted effect of over 50% in size
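Yeast expressing TDP-43 (pregrown in raffinose, seeded at OD600=0.02 in galactose medium) exposed to compounds 24 hr at 30 deg C. Growth read by BacTiter-Glo luminescence; rescue of toxicity appears as increased signal.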
ClpP mod: qHTS Assay for Activators of ClpP. Potency, µM (doses to about 57.5 µM). 340,000 compounds, 1.9% hits. ATP-dependent Clp protease proteolytic subunit (Bacillus subtilis (strain 168)), P80244. purified B. subtilis ClpP, FRET peptide cleavage, 20 min. AID 651965, 2013; active = well fitted falling curve with a large enough effect; inconclusive = small, poorly fitted or top-dose-only effect; inactive = no such curve, though single readings can be large or run the other way; note: the source files actives as falling curves though it sought activators and does not explain the sign; nearly all actives have a fitted effect of over 65% in size
Target sequence (P80244 whole entry, looked up): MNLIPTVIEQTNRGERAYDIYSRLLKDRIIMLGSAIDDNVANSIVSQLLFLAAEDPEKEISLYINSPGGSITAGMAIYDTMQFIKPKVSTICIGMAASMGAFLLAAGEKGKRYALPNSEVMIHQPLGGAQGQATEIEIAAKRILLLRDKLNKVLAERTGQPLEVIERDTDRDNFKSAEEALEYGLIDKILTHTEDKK
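FRET quenching reversal measured ClpP activation: 10 microg/mL B. subtilis ClpP at pH 8 with the FRET-FV decapeptide, read at 430 nm after 320 nm excitation. The 20-min minus 0-min signal was scaled between DMSO/no-enzyme wells and ADEP (5.8 microM final).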
A number is an active result; n = inactive; u = inconclusive; x = not tested or not shown; ! = not active in a repeat; [ ] = remark or other dose. Unless noted, calls come from the whole dose curve; as a rule, active = well fitted curve in the direction sought with a large enough effect; inconclusive = small, poorly fitted or top-dose-only effect, or another doubt; inactive = no such curve, though single readings can be large; an effect the other way counts as inactive or inconclusive.

SMILES	MmCpn inh	aSyn rescue	FUS yeast rescue	Abeta yeast res	TDP-43 yeast inh	ClpP mod
COc1ccc(/C=N/NC(=O)c2ccoc2C)cc1OC	n	n	n	n	n	n
COc1cccc(Nc2sc(C(=O)c3ccc(F)cc3)c(N)c2C(=O)NCc2ccc(C)cc2)c1	x	x	n	n	n	n
COC(=O)c1ccc(CNCC(O)COc2ccc(-c3ccccc3)cc2)cc1 (stereo not given)	n	n	n	n	n	x
CCCCNC(=O)CCC(=O)Nc1ccc2nc(N3CCCCC3)cc(C)c2c1	n	n	n	n	n	n
O=S(=O)(Nc1ccc(N2CCOCC2)cc1)c1c(F)cc(F)cc1Br	n	22µM	n	n	u	n
O=C(Nc1ccc(Cl)c(Cl)c1)N1CCC(c2ccccc2)C1 (stereo not given)	x	x	n	n	35µM	n
CN1CCN(C(c2ccccn2)c2cc(Cl)c3cccnc3c2O)CC1 (stereo not given)	n	u	n	n	n	n
Cc1nn(-c2ccccc2)c(N2CCCC2)c1/C=N/NC(=S)Nc1cc(C(F)(F)F)ccc1Cl	n	n	n	n	n	28µM
N#CCCCSc1nnnn1-c1cccc(Cl)c1	n	n	n	n	22.4µM	n
CCCCCCn1c(=O)n2n(c1=O)[C@@H]1CN(S(=O)(=O)c3ccc(C)cc3)C[C@]1(O)[C@@H](OC(=O)NCc1ccc(OC)c(OC)c1)C2	x	n	22.4µM	n	n	n
CC(=O)Nc1c(C(=O)c2ccccc2)oc2ccccc12	n	x	n	n	7.9µM	n
O=C(NCc1ccccc1)C1C(c2ccc3c(c2)OCO3)=Nc2ccccc2N1C(=O)c1ccco1 (stereo not given)	x	n	n	n	u	n
CCOCCCNC(=O)c1[nH]c2cc(OC)ccc2c1Sc1ccccc1	x	x	n	n	n	n
COc1ccc(CCNC(=O)c2cc3c(-c4ccc(OC)c(OC)c4)nn(C)c3s2)cc1OC	x	x	u	n	n	n
COc1ccc(-c2cc(C(F)(F)F)nc(N3CCCCCC3)n2)cc1	n	n	n	n	n	22µM
O=C(NCCN1CCCCC1)c1ccc(Cn2c(SCc3ccc(F)cc3)nc3cccnc32)cc1	x	x	n	n	n	32µM
CCc1nnc(NC(=O)c2ccc(S(=O)(=O)N3CCCC(C)C3)cc2)o1 (stereo not given)	n	22µM	n	u	u	n
CCC(=O)Nc1ccccc1-c1nc2ccccc2n(C(C)C(=O)Nc2ccc(OC)cc2)c1=O (stereo not given)	x	x	u	n	n	n
CC1CCCN(S(=O)(=O)c2ccc(S(=O)(=O)NC(C)c3cccs3)cc2)C1 (stereo not given)	n	n	31.6µM	n	n	n
Cc1cc(C)cc(NC(=O)C2CCCN2S(=O)(=O)c2cccc3nsnc23)c1 (stereo not given)	x	x	n	n	n	n
Cc1ccc2nc(-c3ccc(Cl)cc3)cc(C(=O)OCC(=O)c3ccccc3)c2c1	x	x	n	n	n	n
COc1ccc(C(=O)Nc2ncnc3nc[nH]c23)cc1	x	n	x	x	x	n
CCN(N=O)c1ccc(/C=C/c2ccnc3ccccc23)cc1	x	n	x	x	x	n
COCCNC(=O)CCn1c(=O)[nH]c2cc(OC)c(OC)cc2c1=O	x	x	n	n	n	n
C=C[C@@H]1c2cc(C)ccc2N(S(=O)(=O)c2ccc(C)cc2)[C@H](c2ccc(C(C)(F)F)cc2)C1(C#N)C#N	x	x	x	x	x	n
SMILES	MmCpn inh	aSyn rescue	FUS yeast rescue	Abeta yeast res	TDP-43 yeast inh	ClpP mod
CCOc1ccc(CCN2C(=S)N([C@@H](CC(C)C)CN3CCC[C@@H]3CN3C(=S)NC[C@@H]3Cc3ccccc3)C[C@@H]2Cc2ccc(O)cc2)cc1	x	n	28µM	n	n	n
COc1cc(-n2c(C)nc3cc(C(=O)O)ccc32)cc(OC)c1OC	n	n	n	n	n	n
c1ccc(-n2nnnc2Oc2ccc(-n3ccnc3)cc2)cc1	u	n	n	n	n	n
COc1ccc(C(=O)NC2CCCc3ccccc32)cc1Br (stereo not given)	n	n	n	n	14µM	n
CCN(CC)c1ccc(-c2nn3c(-c4ccccc4OC)nnc3s2)cc1	u	n	x	n	u	7.9µM
COc1cccc(-n2nnnc2S(C)(=O)=O)c1	n	n	x	n	1µM	n
COc1cc(NC(=O)CSCc2cnn(-c3ccccc3)c2-n2cccc2)cc(OC)c1	n	n	n	n	n	n
CCOc1ccc(NC(=O)Cn2c(=O)n(Cc3nc(-c4ccccc4)no3)c(=O)c3cc4c(cc32)OCO4)cc1	x	x	n	n	n	25µM
COC(=O)CC[C@H](/C=C/C(=O)OC(C)(C)C)Sc1ccc(C(C)(C)C)cc1	x	x	n	x	x	x
CC1=CC(C)(C)Nc2ccccc21	n	n	n	n	n	28µM!
Nc1nc(SCc2ccc(Cl)cc2)ns1	n	n	n	u	16µM	n
CCc1cc2c3c(c(=O)oc2cc1OC)CCCC3	n	n	n	n	n	35µM
O=C(NCc1cccc(Cl)c1)c1cccn1-c1nnc(N2CCCC2)s1	x	x	n	n	n	n
O=c1c2c(nc3cc(-c4ccc(F)cc4)[nH]n13)CCC2	n	n	x	n	n	6.31µM
CCOC(=O)c1ccc(NC(=O)c2nc[nH]c2C(=O)N[C@@H](C)C(=O)OC(C)(C)C)cc1	n	n	n	n	28µM	n
O=C(c1cccc(Cl)c1)N1CCC(N2CCC(C(=O)N3CCOCC3)CC2)CC1	n	n	n	n	n	x
COc1ccccc1C(=O)Nc1ccc(S(=O)(=O)Nc2cc(C)on2)cc1	n	n	n	n	n	25µM
CCC1CCCCN1C(=O)CSc1nc2c([nH]c3ccccc32)c(=O)n1-c1ccc(OC)cc1 (stereo not given)	x	n	n	n	u	n
Cc1noc(C)c1C(=O)NCc1ccccc1	n	n	n	n	n	32µM
COc1cc2nc(N3CCCN(C)CC3)nc(NC3CCNCC3)c2cc1OC	x	u	x	x	x	n
COCCN(C(=O)COC(=O)c1oc2ccc(OC)cc2c1C)c1c(N)n(Cc2ccccc2)c(=O)[nH]c1=O	n	n	n	n	n	12.6µM
CSc1ncc(C(=O)NCc2cccc(C)c2)c(-c2ccccc2)n1	x	x	n	n	n	n
N/C(=N\OC(=O)c1ccc(=O)n(Cc2ccc(Cl)cc2)c1)c1ccccn1	n	n	n	n	n	n
